Data taken from PMC4336329 (PLoS ONE, 2015).
Hit rate of the full screen: of about 310,000 compounds, about 14,000 (4.5%) showed an effect of 50% or more. Effects have a minus sign here. What follows is part of a selection rich in strong results, with near analogues and random picks from the rest.

molecular target: human ether-à-go-go-related gene (hERG) potassium channel (human, UniProt Q12809); assay: primary screen, population patch clamp on CHO cells stably expressing hERG; higher = less effect of the substance
Sequence (Q12809 whole entry, looked up): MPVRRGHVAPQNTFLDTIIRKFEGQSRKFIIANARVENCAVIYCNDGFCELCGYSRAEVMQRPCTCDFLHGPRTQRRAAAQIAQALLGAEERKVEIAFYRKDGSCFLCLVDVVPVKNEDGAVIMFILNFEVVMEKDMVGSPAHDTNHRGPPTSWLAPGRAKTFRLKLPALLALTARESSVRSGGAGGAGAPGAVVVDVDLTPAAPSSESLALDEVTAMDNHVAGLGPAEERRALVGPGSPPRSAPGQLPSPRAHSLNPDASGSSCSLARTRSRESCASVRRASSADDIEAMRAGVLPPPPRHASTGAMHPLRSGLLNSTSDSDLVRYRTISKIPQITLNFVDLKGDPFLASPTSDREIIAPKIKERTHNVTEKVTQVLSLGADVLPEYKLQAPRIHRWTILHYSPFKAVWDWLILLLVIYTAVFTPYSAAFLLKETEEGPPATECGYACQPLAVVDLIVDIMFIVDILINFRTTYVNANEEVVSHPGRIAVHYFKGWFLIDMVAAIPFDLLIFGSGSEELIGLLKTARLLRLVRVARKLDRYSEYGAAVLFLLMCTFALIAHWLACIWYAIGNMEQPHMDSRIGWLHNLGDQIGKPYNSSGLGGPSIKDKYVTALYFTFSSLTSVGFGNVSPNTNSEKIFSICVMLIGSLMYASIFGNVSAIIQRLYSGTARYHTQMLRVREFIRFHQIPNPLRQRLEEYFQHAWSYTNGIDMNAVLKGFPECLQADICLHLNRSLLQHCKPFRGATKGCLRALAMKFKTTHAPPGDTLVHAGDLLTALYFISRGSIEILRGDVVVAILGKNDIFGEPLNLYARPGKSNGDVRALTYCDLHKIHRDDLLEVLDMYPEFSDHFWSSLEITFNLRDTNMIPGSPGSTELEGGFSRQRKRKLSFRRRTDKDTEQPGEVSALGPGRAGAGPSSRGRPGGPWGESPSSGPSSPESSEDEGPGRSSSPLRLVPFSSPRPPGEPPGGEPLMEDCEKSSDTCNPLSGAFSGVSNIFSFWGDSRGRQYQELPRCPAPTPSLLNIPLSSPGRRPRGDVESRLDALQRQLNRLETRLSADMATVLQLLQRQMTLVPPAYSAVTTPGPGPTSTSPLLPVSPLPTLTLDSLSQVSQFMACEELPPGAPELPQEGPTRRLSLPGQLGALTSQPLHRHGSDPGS
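Also: peak tail current of the secondary pulse compared with the same well before compound.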

Row | Structure (SMILES) | hERG current change (%, negative = inhibition) at 10uM
1 | CC(Oc1ccc(F)cc1)C(=O)Nc1nc(-c2ccccn2)cs1 (stereo not drawn) | -76.3%
2 | CNC[C@H](NC[C@@H](NCCCc1ccccc1)c1ccccc1)[C@H](C)O | 11.7%
3 | O=S1(=O)N=C(N(CCO)/N=C/c2ccc(Br)cc2)c2ccccc21 | 15%
4 | Clc1ccc(-c2nnc3c4ccccc4nc(N4CCOCC4)n23)cc1Cl | -64.7%
5 | Cc1cc(C(F)F)n2nc(C(=O)Nc3ccc(S(=O)(=O)NC45CC6CC(CC(C6)C4)C5)cc3)nc2n1 | -8.28%
6 | COc1ccc(/C=C/C(=O)C2CC2)cc1Cn1nc(C)c([N+](=O)[O-])c1C | -14.6%
7 | COc1cccc(NC(=O)[C@H](CC(C)C)NC(=O)[C@@H]2Cc3ccccc3CN2)c1 | -16%
8 | O=C(NCC(=O)N1CCN(C/C=C/c2ccccc2)CC1)c1ccc(OC(F)F)cc1 | -79.5%
9 | COc1ccc(-c2cc(=O)n(-c3nc4ccccc4[nH]3)[nH]2)cc1 | -53.1%
10 | O=C(Nc1ccnn1C1CCN(C(=O)c2ccc(Cl)cc2)CC1)C1CC1 | -24.2%
11 | Cc1ccc(C(=O)NCCN(C)C)cc1C | 7.22%
12 | COC(=O)CN(C)C(=O)CC1C(=O)NCCN1CC(C)(C)C (stereo not drawn) | 22.8%
13 | COc1ccc(-c2nnnn2C)cc1S(=O)(=O)NCCc1ccccc1 | -2.23%
14 | O=C(NCCN1CCOCC1)/C(=C/c1ccccc1)NC(=O)c1ccccc1 | -16.4%
15 | COC(=O)C1=C(N)Oc2cc(C)n(Cc3cccnc3)c(=O)c2C1c1ccc(OC)c(OC)c1 (stereo not drawn) | -19%
16 | CC(C)c1ccc(S(=O)(=O)c2n[nH]n3c2nc(=O)c2ccccc23)cc1 | -16.7%
17 | CC(C)(C)c1ccc(Cn2nnc3c(=O)[nH]c(C4CCN(C(=O)Cc5cccs5)CC4)nc32)cc1 | -4.81%
18 | O=C1CC2(CCN(C(=O)c3ccccc3[N+](=O)[O-])CC2)Oc2ccccc21 | -62%
19 | CCCCCn1nc(C(=O)N2CCc3ccccc32)c2ccccc2c1=O | -3.43%

Row | Structure (SMILES) | hERG current change (%, negative = inhibition) at 10uM
20 | COCC1CCCN(Cc2nc(Cc3ccccc3)no2)C1 (stereo not drawn) | 11.6%
21 | Cc1ccc(C2=CC(=O)C[C@H](c3ccc(F)cc3)C2)cc1 | 19.4%
22 | Cc1ccc(-n2c(C)nnc2SCC(=O)N2CCc3ccccc3C2)cc1C | -21.9%
23 | COc1ccc(CC(=O)NCC2CCCN(Cc3cccc(C(F)(F)F)c3)C2)cc1 (stereo not drawn) | -28%
24 | Cc1cc(C(=O)N/N=C\c2ccc(COc3ccc([N+](=O)[O-])cc3)o2)ccc1[N+](=O)[O-] | -7.77%
25 | CCC(=O)Nc1ccc2c(c1)nc(CCN1CCN(c3ccccc3)CC1)n2C | -33.5%
26 | COCCN(C(C)=O)c1nnc(-c2cnccn2)s1 | 6.11%
27 | O=C1Nc2ccc(Br)cc2C1(O)Cc1ccncc1 (stereo not drawn) | -2.45%
28 | CC(C)(C)OC(=O)NCc1n[nH]c(=S)n1C1CC1 | 14.5%
29 | O=C(Cc1ccccc1)N1CCN(S(=O)(=O)c2cccc([N+](=O)[O-])c2)CC1 | -22.2%
30 | CCOc1ccc(C(C(=O)NC(C)(C)C)N(CCOC)C(=O)CCC(=O)Nc2ccccn2)cc1 (stereo not drawn) | -5.95%
31 | COC1=CC(=O)C[C@@H](C)[C@]12Oc1c(Cl)c(OC)cc(OC)c1C2=O | -9.99%
32 | O=C(O)C(=O)O.c1ccc(CCN(Cc2ccccc2)C2CCN(C3CCCC3)CC2)cc1 | -77%
33 | O=C(N/N=C/c1cc([N+](=O)[O-])ccc1O)Nc1ccccc1 | 18.2%
34 | Cc1ccc2[nH]c3c(=O)n(Cc4ccccn4)cnc3c2c1 | -1.6%
35 | O=C(O)/C=C\C(=O)O.c1ccc(Sc2ccccc2CN2CCCC2)cc1 | -50.7%
36 | CCOc1ccc2nc(N(CCCN(C)C)C(=O)c3ccc(S(=O)(=O)N4CCCC4)cc3)sc2c1.Cl | -70.4%
37 | CC(=O)Nc1ccc(S(=O)(=O)/N=C2\SCCN2S(=O)(=O)c2ccc(NC(C)=O)cc2)cc1 | -5.46%
38 | COc1cc2c(cc1OC)C(COc1ccccc1OC)N(C(=O)c1ccco1)CC2 (stereo not drawn) | -15.6%

Row | Structure (SMILES) | hERG current change (%, negative = inhibition) at 10uM
39 | CCCNC(=O)c1cc2ccccc2c(=O)o1 | 10.8%
40 | CCN(Cc1ccccc1)C(=O)Cn1cnc2c1c(=O)n(C)c(=O)n2C | -16.1%
41 | Cc1ccc(NC(=O)Nc2cccc(Cl)c2)c(C(=O)O)c1 | 19.6%
42 | COc1ccc(-n2ccnc2CN2CCCC(CO)(Cc3cccc(OC)c3)C2)cc1 (stereo not drawn) | -24.2%
43 | CNCc1ccccc1Sc1ccc(OC)c(OC)c1.O=C(O)/C=C\C(=O)O | -18.3%
44 | CCOC(=O)COn1c(=O)c(-c2ccc(OC)cc2)[n+]([O-])c2ccccc21 | -1.13%
45 | CC12CCC(=O)N1C(C(=O)Nc1nc(-c3ccccc3Cl)cs1)CS2 (stereo not drawn) | -6.16%
46 | Cn1c(SCc2ccc(Cl)cc2)nnc1-c1ccc2nonc2c1 | 0.685%
47 | CN(c1ccccc1)S(=O)(=O)c1cccc(NC(=O)Cn2cnc3c2c(=O)n(C)c(=O)n3C)c1 | -52.6%
48 | O=C(NCC1CC1)c1ccc(Oc2cc(Cl)cc(Cl)c2)o1 | -33.7%
49 | CN(CC(=O)Nc1ccc(Cl)cc1)C(=O)COc1ncnc2ccccc12 | -8.52%
50 | O=C(c1cc2ccccc2o1)N1CCC(N2CCC(C(=O)N3CCCC3)CC2)CC1 | -55.7%
51 | CC1CCN(CCCNC(=O)COc2cc(=O)n(C)c3ccccc23)CC1 | 8.58%
52 | Cc1onc(-c2ccccc2)c1-c1csc(N/N=C/c2ccccc2)n1 | 8.79%
53 | CCN1CCCC1CNC(=O)C(=O)NC(C)c1ccccc1 (stereo not drawn) | 13%
54 | Cc1ccccc1-c1ccc(/C=C2/SC(N3CCOCC3)=NC2=O)o1 | -15.9%
55 | CCOCCCNCc1ccc(OCc2ccccc2Cl)cc1 | -46.9%
56 | O=C(Nc1ccc(C(=O)N2CCCCC2)cc1)c1ccc(Br)cc1 | 3.55%
57 | CCN(CC(=O)Nc1ccc(NC(C)=O)cc1)C(=O)CSCC(=O)Nc1ccc(C)cc1 | 2.95%
